Screening data: PubChem, several laboratories
This is a sample that favours compounds with a hit; in the whole collection about 3.6% have one here.
LMP1 NFkB inh: reduces LMP1-driven NF-kappaB luciferase signal; inhibition, % at 12.5 µM; AID 504558; 350,000 tested, 0.69% active; LMP1-induced NF-kappaB luciferase reporter cells, luminescence; in the data active means inhibition above about 41%; inconclusive means no clear call, values can overlap the other calls;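 further: 0% = neutral control wells and 100% = reference inhibitor control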
TWEAK Fn14 block: inhibitors of TWEAK-Fn14 interaction signaling. TWEAK-stimulated Fn14 reporter cells, luciferase luminescence, 8 h. inhibition, % at 10 µM. 360,000 tested, 2% active. AID 1159606; in the data active means inhibition above about 50%
LGR2 antag: Drosophila LGR2 receptor signaling inhibition | HEK293 LGR2, CRE-luciferase, bursicon-stimulated, 4 h | inhibition, % at 9.99 µM | 380,000 tested, 0.35% active | AID 720647;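 active means drop in luminescence signal, shown as inhibition above about 50% in the replicate tests, limit read from the data, passing the limit was not always enough; inconclusive means probably only some replicates passing the limit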;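 further: agonist challenge used bursicon conditioned medium at about half maximal strength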
TROY NFkB inh: blocks TROY-dependent signaling in reporter cells. Q293 LMP1-TROYcd NF-kB luciferase reporter, 4 h. inhibition, % at 10 µM. 360,000 tested, 0.98% active. AID 1347056;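 active means compounds whose plate-normalised and pattern-corrected inhibition of the luciferase reporter signal at the single screening dose is 50% or more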
HSF-1 act: increases HSF-1 driven luciferase reporter signal; NIH3T3-HGL HSF-1 luciferase reporter, MG132, 8 h; 100% = twice DMSO control signal; activation, % at 9 µM; 300,000 tested, 1.7% active; AID 504408;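 active means mean replicate activation of at least 50% with a set share of replicates each reaching 50%; inconclusive means only one of those two conditions met; inactive means mean below 50% and too few replicates reaching it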;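 further: 0% = median of the neutral control wells and 100% = twice that signal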
HSF1 inh: HSF1 inhibition | NIH3T3-HGL HSE-luciferase, MG132-induced, luminescence 8 h; stronger effect = lower value | activity change, negative = inhibition, % at 7.5 µM (by protocol) | 300,000 tested, 0.77% active | AID 2098;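 active means more than half of replicate wells show activity change below -50%, luminescence cut by over half; inconclusive means some wells, but at most half, below -50%; inactive means no replicate well below -50%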;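 further: luciferase reports HSF-1 transcriptional activity via heat shock element; 0% = median of DMSO wells and -100% = zero luminescence signal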
An asterisk follows results filed as active; ? = inconclusive; · = not tested or not shown.

SMILES	LMP1 NFkB inh	TWEAK Fn14 block	LGR2 antag	TROY NFkB inh	HSF-1 act	HSF1 inh
CSc1sc(C(=O)Nc2ccc(F)cc2F)c2c1C=CCC2	1	20	-11	-22	72*	45
CC1CCCCN1CC(=O)Nc1ccccc1Sc1ccccc1 (stereo unspecified)	-7	-5	-2	-8	-67	-59*
CC1(c2ccccc2)NC(=O)N(CC(=O)NCCC2=CCCCC2)C1=O (stereo unspecified)	-11	2	·	57*	1	2
COc1ccc(C(c2c(C)[nH]n(-c3ccccc3)c2=O)c2c(C)[nH]n(-c3ccccc3)c2=O)cc1OC	-2	-23	-6	-43	70*	26
CS(=O)(=O)c1ncc(Cl)c(C(=O)Nc2ccc(N3CCOCC3)cc2)n1	35	-12	·	22	100*	46
CNC(=S)NNC(=O)c1cccn(Cc2ccc(Cl)c(Cl)c2)c1=O	-2	4	·	-13	14	18
COC(=O)C[C@@H]1CC[C@H]2[C@H](COc3ccc(NC(=O)c4cc(C)on4)cc3C(=O)N2C)O1	·	·	9	·	·	·
Cc1cc(NC(=O)CCN2C(=O)/C(=C/c3ccccc3Cl)SC2=S)no1	0	-28	5	2	54*	11
CCCSc1nsc(NC(=O)Nc2ccc(F)cc2F)n1	-10	48	-7	20	68*	53
COc1ccc2c3c(n(C)c2c1)[C@H](CO)N(C(=O)CC1CC1)CC31CN(C(=O)C2CCC2)C1	·	·	-1	·	·	·
COc1cccc(-n2nc(-c3ccnn3-c3cccc(Cl)c3)c(=O)n(C)c2=O)c1	-7	-7	-20	-1	-64	-54*
COc1ccc(N2CCN(C(=O)Cc3ccc(C)cc3)CC2)cc1	-17	10	4	-3	39	12
CCOc1ccc(OCCSc2nnnn2-c2ccccc2)cc1	2	-5	·	-17	1	5
O=C(Cn1ncc(Cl)c(Cl)c1=O)c1ccc2c(c1)OCCO2	4	101*	?	23	·	·
C/C(=N\NC(=O)c1csc(C)c1C)c1ccc(C)s1	-24	-26	-41	-63	-14	3
COc1ccc(C(=O)Nc2cccc(/C=C/c3nc4ccccc4c(=O)[nH]3)c2)cc1	-6	57*	3	27	-39	-27
O=C(Nc1cc(Sc2ccccn2)cc([N+](=O)[O-])c1)c1ccc(Cl)cc1	-13	65*	·	17	-6	6
CCNC(=O)C[C@@H]1CC[C@@H](NC(=O)C2CCOCC2)[C@H](CO)O1	·	·	5	·	·	·
O=[N+]([O-])c1ccccc1OCc1nc(-c2cccs2)no1	-50	-57	-63	-57	82*	27
CCCN1[C@H](C(=O)Nc2nccs2)[C@@H](CO)[C@@H]2Cn3c(ccc(-c4ccccc4OC)c3=O)[C@@H]21	·	·	5	·	·	·
CCC(=O)Nc1ccc2c(c1)C(=O)N(C)[C@H]1CC[C@H](CC(=O)N3CCc4ccccc4C3)O[C@@H]1CO2	·	·	-2	·	·	·
COc1ccc2c3c(n(C)c2c1)[C@@H](CO)N(C(=O)CN(C)C)CC31CCN(Cc2nccs2)CC1	·	·	-6	·	·	·
O=C(Nc1ccc2c(c1)[C@@H]1C[C@@H](CC(=O)N3CCc4ccccc4C3)O[C@@H](CO)[C@@H]1O2)C1CCC1	·	·	-10	·	·	·
Cc1ccc2nc(COc3ccc(Cl)cc3)cc(=O)n2c1	-20	-1	-94	-33	66*	45
Cc1ccc(NC(=O)COc2cccc(C)c2C)cc1S(=O)(=O)N1CCCCCC1	11	21	2	29	-9	-5
SMILES	LMP1 NFkB inh	TWEAK Fn14 block	LGR2 antag	TROY NFkB inh	HSF-1 act	HSF1 inh
CCOC(=O)C1=C(N)Oc2cc(C)[nH]c(=O)c2C1c1ccncc1 (stereo unspecified)	-2	76*	·	·	-11	-6
CC1Cc2cc(-c3csc(NC(=O)Cc4ccccc4)n3)ccc2N1S(C)(=O)=O (stereo unspecified)	7	92*	32	60*	8	5
CC(C)NC(=O)N1CCCCN2[C@H](CO)[C@@H](c3ccc(C#Cc4ccccc4)cc3)[C@H]2C1	·	·	-7	·	·	·
COc1ccccc1C(=O)Nc1ccc2c(c1)OC[C@@H](C)N(CC1CC1)C[C@H](C)[C@H](OC)CN(C)C2=O	·	·	11	·	·	·
C[C@H]1CN([C@@H](C)CO)C(=O)Cc2cc(NS(=O)(=O)c3ccc(Cl)cc3)ccc2O[C@H]1CN(C)C	·	·	-6	·	·	·
CC(C)(C)C(=O)Nc1ccc(/C=C/C(=O)c2ccco2)cc1	1	54*	17	72*	-23	-25
